Source: the supplement of paper PMC12636033
± gives the standard deviation of the averaged measurements. Over roughly 33,000 sequences, “E-score (rank enrichment, -0.5 to 0.5)” has its median near -0.0043; the highest 2% begin near 0.24. This excerpt belongs to a sample that is enriched for the highest values.

tested on: 2Sp-muMax20 (muMax20 with two 2,6-bis(methyl)pyridine Cys staples); experiment: PBM 8-mer E-score (E-score (rank enrichment, -0.5 to 0.5)); higher = stronger preferential binding
Procedure: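 Protein binding microarray (universal PBM chip covering all 10-mers in fixed probe flanks) with chemically synthesized human Max(13-93) bHLH-LZ analogs (not full-length Max) bearing noncanonical residues (hArg, Tha, Aib, Nle at 65) and aromatic Cys staples. Read-out per 8-mer (and its reverse complement): E-score (rank-based enrichment, -0.5 to 0.5) and Z-score of median probe intensity.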

Sequence | PBM 8-mer E-score
GCGCGCTA | 0.235 ± 0.021
AATAATTA | 0.28 ± 0.019
CCGCGCGC | 0.13 ± 0.12
AAATAGGG | 0.208 ± 0.0056
AACAAATA | 0.212 ± 0.063
AAAGGGCT | -0.0325 ± 0.13
CATGCTCG | 0.116 ± 0.052
ATACCCAC | 0.197 ± 0.059
CCACGTTA | 0.252 ± 0.044
CCCACCGC | 0.0543 ± 0.035
CCACGCGA | 0.112 ± 0.0062
GCGCGCGC | 0.361 ± 0.053
AGTAATAT | 0.25 ± 0.05
CACATATC | 0.223 ± 0.019
AACTAGCT | -0.0509 ± 0.098
ATGTTTGA | 0.176 ± 0.031
ATAATATC | 0.24 ± 0.082
CTTTCGTC | -0.0338 ± 0.038
AGTCATAT | 0.24 ± 0.015
ATTACAGG | 0.312 ± 0.042
CGCGTGTA | 0.238 ± 0.04
ACACAAAG | 0.206 ± 0.045
ATTAACTA | 0.16 ± 0.003
ACGTGGCC | -0.048 ± 0.005
CATAGCAC | 0.301 ± 0.019

Sequence | PBM 8-mer E-score
ATACTGAT | 0.2387 ± 0.00027
ACACATAG | -0.0161 ± 0.023
ATGCGTTA | 0.243 ± 0.018
AGGGCGGG | 0.311 ± 0.011
ACATATCG | 0.115 ± 0.042
AAATACGT | 0.112 ± 0.06
GTCGGCAC | -0.0877 ± 0.06
ATTGCATC | 0.134 ± 0.014
CATTAATA | 0.201 ± 0.014
CACTGTGC | -0.123 ± 0.011
ACGCACAT | 0.24 ± 0.091
GCTTTTCA | 0.0545 ± 0.063
GTCCTTGA | -0.198 ± 0.017
CTATGATA | 0.0216 ± 0.058
ACCCCTCC | 0.246 ± 0.0062
GTAATTTA | 0.0251 ± 0.0029
AGACCGAG | -0.0567 ± 0.059
CATAAATA | 0.33 ± 0.059
ATATGATG | 0.181 ± 0.031
GCACGTGC | 0.472 ± 0.0076
TCTATAAA | 0.213 ± 0.036
GCGCGTGA | 0.2082 ± 0.00059
CTACGTAA | 0.0719 ± 0.058
CGAATGCG | 0.0188 ± 0.013
CTTGTTTA | -0.0208 ± 0.029

Sequence | PBM 8-mer E-score
ATTGAAGG | -0.0238 ± 0.14
CACGTGGC | 0.357 ± 0.064
AACATGTG | 0.36 ± 0.026
TACATATA | 0.262 ± 0.09
GTATCATA | 0.255 ± 0.024
ATAATACG | 0.177 ± 0.032
AGAGGGCT | -0.00447 ± 0.07
AGCACGTA | 0.0888 ± 0.021
AATTAATA | 0.285 ± 0.03
AACCACGT | 0.288 ± 0.032
CAGCGTCC | -0.107 ± 0.044
ATTTAATA | 0.243 ± 0.0082
GTTGAAGA | 0.0675 ± 0.033
CGGGATCA | -0.0799 ± 0.0016
CGTGGCAA | -0.135 ± 0.016
AATCATGT | 0.239 ± 0.04
GACTATAC | 0.141 ± 0.068
AGCACCGC | -0.216 ± 0.056
TAAGAGCA | 0.145 ± 0.072
CACGCAAC | -0.0734 ± 0.013
CATGATTC | 0.0562 ± 0.0054
ATTGTCTC | -0.126 ± 0.07
ACTATAAA | 0.115 ± 0.014
AGTATAAA | 0.186 ± 0.048
ACACAGAA | 0.0709 ± 0.022

Sequence | PBM 8-mer E-score
CGGCCTTC | -0.124 ± 0.097
CCGAGCTC | -0.137 ± 0.0056
ACCCTCCA | 0.168 ± 0.0021
AACGCGTC | -0.0413 ± 0.045
CATACTAC | 0.0746 ± 0.039
GAAGCGCC | -0.146 ± 0.03
CGGGACCG | -0.357 ± 0.032
AACTATTG | 0.24 ± 0.051
ACCCCCAA | -0.142 ± 0.059
ATGGTATC | 0.165 ± 0.011
CCACATGG | 0.161 ± 0.014
TACTAGTA | 0.25 ± 0.055
AAAAAGGC | 0.00635 ± 0.045
CTCCTGCC | 0.0184 ± 0.066
ACCGCACT | -0.193 ± 0.07
GCCAAACC | -0.0278 ± 0.14
AACGTGTA | 0.0544 ± 0.12
AAGCATCC | -0.0641 ± 0.07
ATTAAGGC | 0.0884 ± 0.038
ATACTTTG | 0.185 ± 0.015
CACAGAGC | -0.0473 ± 0.035
AAATAGGC | 0.0753 ± 0.026
TATTAACA | 0.218 ± 0.011
CGTTACGC | -0.173 ± 0.044
AAATGTTA | 0.156 ± 0.028

Sequence | PBM 8-mer E-score
AGGTGGTG | -0.104 ± 0.087
CATGCGCA | 0.109 ± 0.18
AACTGTAT | 0.104 ± 0.043
AATACAGA | 0.00182 ± 0.094
AAATGCTG | 0.0946 ± 0.018
GAATGTGA | 0.00134 ± 0.14
ATTAATAA | 0.224 ± 0.12
GGCGCGCC | -0.0216 ± 0.12
CTCGATCA | 0.0252 ± 0.013
CTCCATCA | 0.0787 ± 0.11
ACACCGAG | -0.219 ± 0.031
GGCGGACC | -0.233 ± 0.004
CCACGTGA | 0.358 ± 0.053
ACCGAGCT | -0.158 ± 0.00061
AAAATTAG | 0.129 ± 0.0083
CCAATCCA | 0.00702 ± 0.16
GGACTATA | 0.129 ± 0.085
ATACTGTC | 0.183 ± 0.041
GGCTCAGA | -0.204 ± 0.025
TTCGAAAA | 0.0928 ± 0.011
CTTCCCCA | 0.0675 ± 0.046
GATGGCTA | 0.03 ± 0.092
ACACCAGA | -0.0516 ± 0.0077
ATCTGTTC | 0.11 ± 0.068
CCCCACCC | 0.23 ± 0.1

Sequence | PBM 8-mer E-score
ATCTACTC | -0.0118 ± 0.032
CCTGCGAC | -0.0368 ± 0.021
CCAAGGTA | -0.122 ± 0.08
TATATTAA | 0.211 ± 0.059
ATTTAATG | 0.122 ± 0.031
CACTATAG | 0.243 ± 0.038
AGTGGGGA | 0.245 ± 0.011
AAGGGTTG | 0.0285 ± 0.053
ATATCAGA | 0.0984 ± 0.019
ACCAATTC | -0.0718 ± 0.0024
AGTAACAT | 0.294 ± 0.018
AAAAGGTG | -0.103 ± 0.028
AAGGCCGT | 0.284 ± 0.012
GCTAGCTA | -0.00454 ± 0.02
CAGCGGCC | -0.156 ± 0.048
GCCCCCCC | -0.1861 ± 0.0003
CGTGAAAA | 0.109 ± 0.014
ACCCCAGG | -0.135 ± 0.03
AACGGTCC | -0.298 ± 0.1
CTTGTACA | 0.192 ± 0.026
GCCGCCCC | 0.0266 ± 0.044
GATACCTA | 0.155 ± 0.013
GATCTTCC | -0.219 ± 0.038
GTATGAGA | 0.124 ± 0.0095
CTGGCGGC | -0.155 ± 0.055

Sequence | PBM 8-mer E-score
ATTATGTC | -0.0254 ± 0.039
TGACCTCA | -0.183 ± 0.016
GCTTTTTA | 0.303 ± 0.013
AAAGGAGA | 0.0434 ± 0.019
CGTCCCAG | -0.132 ± 0.0026
GCTGTTGA | -0.119 ± 0.013
ACAAAGCT | 0.00391 ± 0.011
GAACGTAC | -0.045 ± 0.0085
CATACCTA | 0.0465 ± 0.0019
AGATACCC | 0.264 ± 0.0095
CGCTCCCC | -0.1001 ± 0.00055
AACAGGAA | -0.0894 ± 0.071
AAGCTTAC | 0.084 ± 0.0037
CTATCTTC | 0.0745 ± 0.024
CGGATCAA | -0.188 ± 0.075
ACAGGACC | -0.187 ± 0.045
GTAATTAC | 0.177 ± 0.0081
ACACCATC | 0.0694 ± 0.0049
ATCAAACA | 0.26 ± 0.0065
CGGAAGAC | -0.286 ± 0.011
ATCACGTA | 0.00227 ± 0.14
CAATGTGA | 0.146 ± 0.013
